Over roughly 9,900 sequences, “r (bound/input frequency ratio)” has its median near 0.7; the highest 2% begin near 6.5. For the sample, the highest values were picked, then their nearest neighbours and some sequences at random.
B1: ENSMUSG00000032194.22|Kank2 (ssRNA)
RNA: GGGAGUUCUACAGUCCGACGAUCGCUUCGAUAUCCGCAUGCUAUCCCUCUGUCCCAUUCUGCCUCGGCAUUCCUCAGCCCCUGAACUUCCCUGAGGGAGCCCUGACAUCUACCAGGCUCAAGCUCCUGGAAGCCUUUCCCAGCACCCUGGGUUCAAAGCCAGAAAGCCAAGCUACAUUCUCCUCCCAGUUGGCACCAGUUGACAACGCCUUGGGUGUGGGUUUCUUGUAAAGAACAUAGAGAACAAUCAGCCGGCAAUUAUGGGAGGAGGAAGGGGGGGCAAGAAGAGAAAAUACUGUAUUCUCUCUUGCGGUCGCACUAGUGUGGAAUUCUCGGGUGUCAAGG
B2: ENSMUSG00000035202.148|Lars2 (ssRNA)
RNA: GGGAGUUCUACAGUCCGACGAUCGCUUCGAUAUCCGCAUGCUAUCUCCAACACGAAAAAAGCAAGGCAACUCUACCAAAGAAACUAAUUACAUACUUGUAUUCCCAAUAUGUGAGAAGCUGAGGAAGGAGGAUCAUGAGUUUAAAGCCAUCCUUGGUUACAUGAGACUCUUGUCUCAAAGAACUACCAGGGAUCCUAAUGGACAACAAAGGUUGAAAACCAUUGAAUUAAUAAAUGUUGUGAACCAUAAUUUCUACCCAGUCCUUCUUCCUUCAUUUUCAUCUCAUCUGGGAUAAGUUUAGCCCUCUUGCGGUCGCACUAGUGUGGAAUUCUCGGGUGUCAAGG
B3: ENSMUSG00000043670.75|Diras1 (ssRNA)
RNA: GGGAGUUCUACAGUCCGACGAUCGCUUCGAUAUCCGCAUGCUAUUUGAUCCCUGUGGAUCUGAAAACAGGGACCUGGCUAAGGAACUGCUCAUCCCAGUCAGGCCCAGAGAGGUUACCUUGCCUCUCCAUCUCUGUCCCUGUGUGCCCAGCCAUGCCCACUGUCCCUGUCCCUCACAUUCUAUCACUGUGACCUCUGGGGAGUGCCCAUUGACCUCAUCUUCCUUCACUAAUAUCUUAUUUCUUUCACCUGAUCCUGUCCUUUCCCCGUGACCUCUGACCUGUGGCCUUCCCUGGGUCCAGAACUCUUGCGGUCGCACUAGUGUGGAAUUCUCGGGUGUCAAGG
B4: ENSMUSG00000058297.201|Spock2 (ssRNA)
RNA: GGGAGUUCUACAGUCCGACGAUCGCUUCGAUAUCCGCAUGCUAAGGAAAUGGUUCCCUCUUGCCCCGACCAAUAGAAGGGCGUGUCCCCGAGACCCUUGUGAGGAACCACGGGGAGCUGUGACUUCCUGUGCCCAGAAGGUCCUGGAGGAGAGGCCCCAAAGCCUUAGUCCUCUCAGCCAUGACUUUCCUCUGUCUCAAGGGUCCCCAAGAUGGCCCUAGAAGAACCAUGCCCCAGACUCUAUUUAAAGCCCUAUAGCAUAUAUGAAUAGAGAACGGUGUAUCUAUCAGAGGGGACCACACUGCUCUUGCGGUCGCACUAGUGUGGAAUUCUCGGGUGUCAAGG
B5: ENSMUSG00000061578.1546|Ksr2|104:108 (ssRNA)
RNA: GGGAGUUCUACAGUCCGACGAUCGCUUCGAUAUCCGCAUGCUAAGAUCAUUUAUAAAGUUUUCUACACUUCUCAAAAAAAAAAAUAUUUCUAACCUUGGCUGUUGGACAGUCUGUGAGCCUGUGAGCCGGCAAGCCUGUUGUUUCUACACAUUAGUGCAAUGUUAGUGAGAAUCCAGUGUCUGAGUUAUUAAUGCCAAUAAAGAAUUUGAGAAUUACUGCAUCCGCUGCUGUCACUCCAGGUCAGAACUCUGCUGUUGUCUGUUGGAUGGAAGGAAGCUCCAGAGUGAGGAACAAUGGUUGCUCUCUUGCGGUCGCACUAGUGUGGAAUUCUCGGGUGUCAAGG
B6: ENSMUSG00000029636.29|Wasf3|57:61;103:107 (ssRNA)
RNA: GGGAGUUCUACAGUCCGACGAUCGCUUCGAUAUCCGCAUGCUAUCUCUGCACCCUCACAGUGGUAUUUCCCUGUAGCUUUAGUCCCUUUUGUAUUAACACACACAUUUGCUUCUGCACAUCCUUCUGGAUUUGUUGAGUAUUUACACACAAAUACUUAAGUGCCACAGAACACAGCACACCGUGCUGCACACCAGGAAACUCGCAGUAUUAGUGCAUCACCCUGGAACAGCAUCUUGCUUCCCUCUCAGCCGUGAGAGUCCCCUCUCCUGUCCAUCCUGAUUUGGUGGGCUUGCCACGUAUCUCUCUUGCGGUCGCACUAGUGUGGAAUUCUCGGGUGUCAAGG
B7: ENSMUSG00000029636.244|Wasf3 (ssRNA)
RNA: GGGAGUUCUACAGUCCGACGAUCGCUUCGAUAUCCGCAUGCUAUGACAGGGAAUGCCUGUGGGAUAAUUAAAAAUGGUUUUUGCUCAUGAGUUUGGGAUGUCACCCAGCCGCCCACAUCGCCUGCUAUGUGUGUGGACGCCUGUCCGCUUGGCCAGCUAUCCUGUAACACCUGCCAGUAGUAGGUUUUCCUCAUGUCACUAUGACAGUGAAAGCCCAUGUGCAAGCCCCUCCCUACGCCCUGCUUUGGCGUGUGUCUGAGUGCUCUGUGCUGCGCCAUGGCCAUCCUGGAGCCUGCGCACACGCUCUUGCGGUCGCACUAGUGUGGAAUUCUCGGGUGUCAAGG
B8: ENSMUSG00000061578.1047|Ksr2 (ssRNA)
RNA: GGGAGUUCUACAGUCCGACGAUCGCUUCGAUAUCCGCAUGCUACCUCUCCCUGGAGCUGGCAGCCAUGGUUGAUGGCUAUGGGAUACAAUGUGGAUCUUUAGAUGUGAAAGUCUGAUGACUCAAAUCAAAGUUUGGUUUUUCUUUUCUACUACUCUGAAGGAAAAUCUCAGCUUGGCUAUUUCUUCAUGUUUUAAAAAUGUCUUGACUUCUCUCAGCAACCAACUUCAGGUGCCAGGAUAUGAGAUGCUAAGGUUCAGGGGUGGUGGAGGUGAUUCUAUCCAGUGGCCAGCAAUACCCAAAAGCUCUUGCGGUCGCACUAGUGUGGAAUUCUCGGGUGUCAAGG
B9: ENSMUSG00000042529.392|Kcnj12|56:60;127:179;184:189;193:197;209:219;242:247 (ssRNA)
RNA: GGGAGUUCUACAGUCCGACGAUCGCUUCGAUAUCCGCAUGCUAGAUCAGUCCGACUUGAGUCCCUGCCCUGCCCUGGUUAUGCAGGCUGUACGACGCACACACCAUCAGUCUGAGGAGUCUGGUGGUAAGUAAGCCUCUGCAGCAGACCCUGUCGGAGGCCAUGGGGGCCACACACACACACACACACACACACACACACACACACACACACACACACACACAACAACACACAGGCACACGAGGUCCCAGGCACACACAUACUGAAUGUCAGUGGCUUGGGUGCACACACGAGAGAGAGAGAGCUCUUGCGGUCGCACUAGUGUGGAAUUCUCGGGUGUCAAGG

molecular target: TDP-43 (Homo sapiens, UniProt Q13148 1-414); experiment: RNA Bind-n-Seq with designed 260-mer pool; 25 mM Tris-HCl, 150 mM KCl, 3 mM MgCl2, BSA (printed 500 mg/mL), 20 units/mL SUPERase IN; pH not stated; 500 nM RNA pool, 1 h, 4 C; TDP-43 5, 50, 500 nM; high values mean tight binding; conditions: protein: recombinant; tags: SBP (GST cleaved off with PreScission; pGEX-GST-SBP)
Sequence (Q13148 whole entry): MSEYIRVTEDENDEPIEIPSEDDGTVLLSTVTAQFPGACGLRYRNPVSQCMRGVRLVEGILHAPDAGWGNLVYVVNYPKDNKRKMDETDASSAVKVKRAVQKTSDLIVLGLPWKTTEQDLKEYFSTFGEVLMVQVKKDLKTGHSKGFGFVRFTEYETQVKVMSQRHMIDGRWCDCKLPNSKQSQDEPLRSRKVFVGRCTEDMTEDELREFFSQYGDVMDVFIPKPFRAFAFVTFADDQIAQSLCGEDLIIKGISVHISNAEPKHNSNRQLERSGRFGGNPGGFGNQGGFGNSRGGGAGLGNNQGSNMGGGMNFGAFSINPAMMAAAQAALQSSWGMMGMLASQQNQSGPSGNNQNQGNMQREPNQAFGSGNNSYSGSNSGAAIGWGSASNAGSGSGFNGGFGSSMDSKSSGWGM
In short: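 In 25 mM Tris-HCl, 150 mM KCl, 3 mM MgCl2, BSA and SUPERase IN, 500 nM of an in vitro-transcribed 260-nt 3′ UTR oligo pool was incubated for 1 h at 4 °C with SBP-tagged TDP-43 (5, 50 or 500 nM) captured on streptavidin beads. RNA remaining after washes was biotin-eluted, reverse transcribed, PCR-amplified and sequenced. Binding, R, is the bound-sample abundance of each oligo, normalized to mapped reads, divided by its abundance in input. Each duplicate used a separate, independent protein batch.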

Row | Binder | binding signal
1 | B1 | 0.911 R (bound/input frequency ratio)
2 | B2 | 0.0673 R (bound/input frequency ratio)
3 | B3 | 2.09 R (bound/input frequency ratio)
4 | B4 | 0.372 R (bound/input frequency ratio)
5 | B5 | 0.542 R (bound/input frequency ratio)
6 | B6 | 0.499 R (bound/input frequency ratio)
7 | B7 | 0.625 R (bound/input frequency ratio)
8 | B8 | 0.12 R (bound/input frequency ratio)
9 | B9 | 2.98 R (bound/input frequency ratio)
